Source: PubChem BioAssay (Tox21)
Inconclusive results are not listed. Active and inactive are the calls of the source. Unless noted, the call rests on the fitted dose curve; in most records, active means well fitted curve in the direction sought with a large enough effect in the repeat runs; inconclusive means weak or mixed curves; inactive means no such curve, though single readings can be large; an effect the other way counts as inactive or inconclusive.

Legend:
[1] = qHTS assay for small molecule agonists of the p53 signaling pathway (AID 651631; calls by dose curve; further: nearly all actives have a fitted effect of over 15% in size)
Method in brief: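 Readout was fluorescence from the LiveBLAzer FRET substrate, applied for 2 h at room temperature after 16 h compound exposure at 37 °C. Cells were the p53RE-bla HCT-116 line, with beta-lactamase driven by p53 response elements.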

[2] = qHTS assay for small molecules that induce genotoxicity in human embryonic kidney cells expressing luciferase-tagged ATAD5 (AID 651632); further: nearly all actives have a fitted effect of over 15% in size
Method in brief: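 ATAD5-luc HEK293T, 2,000 cells/well; cpd or DMSO pin-transferred; 16 hr, 37C/5% CO2; Amplite 30 min RT; luminescence.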

[3] = qHTS assay for small molecule agonists of the p53 signaling pathway - cell viability (AID 651633; calls by dose curve; further: series mostly up to about 83 µM; nearly all actives have a fitted effect of over 30% in size)
Method in brief: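 Viability counter-read: CellTiter-Glo luminescence (30 min, room temperature) in the same p53RE-bla plates. These plates had been exposed to compounds for 16 h at 37 C.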

[4] = qHTS assay for small molecules that induce genotoxicity in human embryonic kidney cells expressing luciferase-tagged ATAD5 - cell viability (AID 651634; calls by dose curve; further: nearly all actives have a fitted effect of over 25% in size)
Method in brief: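 Fluorescence from CellTiter-Fluor, reporting protease activity within live cells, served as the viability read-out. HEK293T cells carrying luciferase-tagged ATAD5 had been treated with compound for 15.5 hr at 37C.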

[5] = qHTS assay for small molecule disruptors of the mitochondrial membrane potential - cell viability (AID 720634; calls by dose curve;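 further: human HepG2 liver cancer cells; series mostly up to about 83 µM; nearly all actives have a fitted effect of over 20% in size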)
Method in brief: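 Cells: HepG2, 2,000/well, attached overnight. Compound 1 hr, 37 C/5% CO2. +m-MPI dye, +CellTiter-Glo 30 min RT. Readout: luminescence (ATP).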

[6] = qHTS assay to test for compound auto fluorescence at 590 nm (red) in HepG2 cells (AID 720674)
Method in brief: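 1 hr compound incubation on HepG2 cells, 37 C, 5% CO2; plate read ex 540 nm / em 590 nm; intensities reported as Rose Bengal sodium equivalents.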

[7] = qHTS assay to test for compound auto fluorescence at 535 nm (green) in HepG2 cells (AID 720675)
[8] = qHTS assay to test for compound auto fluorescence at 460 nm (blue) in HEK293 cells (AID 720678)
Method in brief: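 Intrinsic compound fluorescence is recorded in live HEK293 cultures after overnight incubation at 37C, 5% CO2, using excitation 405 nm and emission 460 nm. Values are referenced to triamterene.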

[9] = qHTS assay to test for compound auto fluorescence at 590 nm (red) in HEK293 cells (AID 720679)
Method in brief: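 Red autofluorescence, HEK293 cells: 2,000 cells/well; attach 4-5 hr 37C; add 23 nL cpd or DMSO; incubate o/n 37C 5% CO2; read Ex540/Em590; Rose Bengal sodium reference.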

[10] = qHTS assay for small molecule disruptors of the mitochondrial membrane potential (AID 720635); further: potency means the concentration at half of the fitted maximal effect
Method in brief: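 Mitochondrial membrane potential tracked with Mito-MPS dye, red aggregates (ex 540/em 590 nm) against green monomers (ex 490/em 535 nm). Compound treatment 1 hr at 37C, dye 30 min in HepG2.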
On the % scale 0 is the no-effect control and ±100 the full control effect.

CCCCOCCOC(=O)COc1nc(Cl)c(Cl)cc1Cl
inactive: outcome [1] | Potency [2] | outcome [3] | Potency [4] | outcome [5] | outcome [6] | outcome [7] | outcome [8] | outcome [9]

O=C(O)Cc1ccc(Cl)cc1Cl
inactive: outcome [1] | Potency [2] | outcome [3] | Potency [4] | outcome [5] | outcome [6] | outcome [7] | outcome [8]

NCCS
inactive: outcome [1] | Potency [2] | outcome [3] | Potency [4] | outcome [5] | Potency [10] | outcome [7] | outcome [8] | outcome [9]

ClCCCl
inactive: outcome [1] | Potency [2] | outcome [3] | Potency [4] | outcome [5] | Potency [10] | outcome [7] | outcome [8] | outcome [9]

CN(CCOc1ccc(NS(C)(=O)=O)cc1)CCc1ccc(NS(C)(=O)=O)cc1
inactive: outcome [1] | Potency [2] | outcome [3] | Potency [4] | outcome [5] | outcome [6] | outcome [7] | outcome [8] | outcome [9]

CCCOC(=O)C(C)O (centres undefined)
inactive: outcome [1] | Potency [2] | outcome [3] | Potency [4] | outcome [5] | outcome [6] | outcome [7] | outcome [8] | outcome [9]

O=C(O)c1cc(Cl)cc([N+](=O)[O-])c1Cl
inactive: outcome [1] | Potency [2] | outcome [3] | Potency [4] | outcome [5] | outcome [6] | outcome [7] | outcome [8] | outcome [9]

NS(=O)(=O)c1ccc(NC(=O)CCC(=O)O)cc1
inactive: outcome [1] | Potency [2] | outcome [3] | Potency [4] | outcome [5] | Potency [10] | outcome [7] | outcome [8] | outcome [9]

CCC(C=O)CC
inactive: outcome [1] | Potency [2] | outcome [3] | Potency [4] | outcome [5] | outcome [6] | outcome [7] | outcome [8] | outcome [9]

CCCCN
inactive: outcome [1] | Potency [2] | outcome [3] | Potency [4] | outcome [5] | outcome [6] | outcome [7] | outcome [8] | outcome [9]

N#Cc1ccc(C(=O)O)cc1
inactive: outcome [1] | Potency [2] | outcome [3] | Potency [4] | outcome [5] | Potency [10] | outcome [7] | outcome [8] | outcome [9]

Cc1ccccc1N=O
inactive: outcome [1] | Potency [2] | outcome [3] | Potency [4] | outcome [5] | outcome [7] | outcome [8] | outcome [9]

CCCCCOC(=O)CCC
inactive: outcome [1] | Potency [2] | outcome [3] | Potency [4] | outcome [5] | outcome [6] | outcome [7] | outcome [8] | outcome [9]

CCCCCCCCC1CCC(=O)O1 (centres undefined)
inactive: outcome [1] | Potency [2] | outcome [3] | Potency [4] | outcome [5] | outcome [6] | outcome [7] | outcome [8] | outcome [9]

CC1COc2ccccc2N1 (centres undefined)
inactive: outcome [1] | Potency [2] | outcome [3] | Potency [4] | outcome [5] | outcome [6] | outcome [7] | outcome [8] | outcome [9]

C=C(C)C(=O)OCC(C)(C)COC(=O)C(=C)C
inactive: outcome [1] | Potency [2] | outcome [3] | Potency [4] | outcome [5] | outcome [6] | outcome [7] | outcome [8] | outcome [9]

CCCC/C=C/C=C\C=O
inactive: outcome [1] | Potency [2] | outcome [3] | Potency [4] | outcome [5] | outcome [6] | outcome [7] | outcome [8] | outcome [9]

CC1=CCC(C(C)C)=CC1
inactive: outcome [1] | Potency [2] | outcome [3] | Potency [4] | outcome [6] | outcome [7] | outcome [8] | outcome [9]

BrCCCCCBr
inactive: outcome [1] | Potency [2] | outcome [3] | Potency [4] | outcome [5] | outcome [7] | outcome [8] | outcome [9]

CNC(=O)[C@H]1O[C@@H](n2cnc3c(NCc4cc(Cl)ccc4OCc4cc(C)no4)ncnc32)[C@H](O)[C@@H]1N
inactive: outcome [1] | Potency [2] | outcome [3] | Potency [4] | outcome [5] | outcome [7] | outcome [8] | outcome [9]

O=C(c1ccc(O)cc1)c1ccc(O)c(O)c1O
inactive: outcome [1] | Potency [2] | outcome [3] | outcome [5] | outcome [6] | outcome [7] | outcome [8] | outcome [9]
active: Potency [10] 27.4 µM

COc1ccc(-c2cc(=O)c3c(O)cc(O[C@@H]4O[C@H](CO[C@@H]5O[C@@H](C)[C@H](O)[C@@H](O)[C@H]5O)[C@@H](O)[C@H](O)[C@H]4O)cc3o2)cc1O
inactive: outcome [1] | Potency [2] | outcome [3] | Potency [4] | outcome [6] | outcome [7] | outcome [8] | outcome [9]

Cc1cc(Cl)c(C)cc1Cl
inactive: outcome [1] | Potency [2] | outcome [3] | Potency [4] | outcome [5] | outcome [7] | outcome [8]

CCO[Si](CCCS)(OCC)OCC
inactive: outcome [1] | Potency [2] | outcome [3] | Potency [4] | outcome [5] | outcome [6] | outcome [7] | outcome [8] | outcome [9]

CCCC(=O)C(C)=O
inactive: outcome [1] | Potency [2] | outcome [3] | Potency [4] | outcome [5] | outcome [7] | outcome [8] | outcome [9]

COCCOC(=O)C1=C(C)NC(C)=C(C(=O)OC(C)C)C1c1cccc([N+](=O)[O-])c1 (centres undefined)
inactive: outcome [1] | Potency [2] | outcome [3] | Potency [4] | outcome [5] | outcome [6] | outcome [7] | outcome [8] | outcome [9]

O=S(O)(O)=S
inactive: activation [1] -6.63% [at 8.3 µM] | activation [2] 2.28% [at 8.08 µM] | activity change, negative = cytotoxicity [3] 18.5% [at 8.08 µM] | activity, negative = cytotoxicity [4] -2.41% [at 8.08 µM] | activity change, negative = cytotoxicity [5] 11.6% [at 8.08 µM] | fluorescence, relative to Rose Bengal [6] -0.423% [at 3.72 µM] | fluorescence, % of fluorescein control [7] 0.0128% [at 3.72 µM] | fluorescence, % of triamterene [8] -0.0172% [at 3.72 µM] | fluorescence, % of fluorescent control [9] 0.178% [at 3.72 µM]
